# Results: PubChem BioAssay (NCATS)
# Records with an inconclusive call do not appear. A call without a number means that no potency is given here. The source made the active and inactive calls. The call rests on the fitted dose curve; in most records, active means well fitted inhibition curve with a large enough effect; inconclusive means small, poorly fitted or top-dose-only effect; inactive means flat fitted curve, though single readings scatter. Numbered stars: 1 amine (or outer) side, 2 acyl side, 3 side chain; on linkers, the order of the positions; unused ones are H or OH. Bridge positions count the residues as written; N and C are the ends. Square brackets hold non-standard residues; d marks the D form. Peptide text beside a SMILES is read from it. I, II: the chains in the order shown. Actinocin(9to1) = Cc1c2oc3c(C)ccc(C(=O)[*:1])c3nc-2c(C(=O)[*:2])c(N)c1=O; NMeV = CN[C@H](C(=O)O)C(C)C; Sar = CNCC(=O)O
# Experiment: qHTS to identify inhibitors of the type 1 interferon - major histocompatibility complex class I in skeletal muscle: primary screen against the NCATS Pharmaceutical Collection (AID 1347407);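 further: luminescence of HiBiT knocked into endogenous HLA-B as interferon-induced MHC class I level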
# Conditions: human skeletal muscle cells, IFN-b-induced MHC-I HiBiT luminescence, 24 h; series mostly up to 45.9 µM
# In short: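 A qHTS format is used: 8-point, 1:5 compound series with 46 uM top final concentration, applied alongside 4 ng/ml IFN-beta to HLA-B*08:01-HiBiT knock-in myoblasts. Luminescence is measured after 24 h treatment.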
# Potency means the concentration at half of the fitted maximal effect.
row,SMILES,Potency
1,CN1CCCC(CC2c3ccccc3Sc3ccccc32)C1 (stereo not given),inactive
2,NC(=O)CC[C@@H]1NC(=O)[C@H](Cc2ccccc2)NC(=O)[C@H](Cc2ccc(O)cc2)NC(=O)CCSSC[C@@H](C(=O)N2CCC[C@H]2C(=O)N[C@@H](CCCN=C(N)N)C(=O)NCC(N)=O)NC(=O)[C@H](CC(N)=O)NC1=O,inactive
3,CCN(CC)CCOC(=O)C(c1ccccc1)C1CCCCC1 (stereo not given),inactive
4,O=C(OCC(O)CO)c1ccccc1Nc1ccnc2cc(Cl)ccc12 (stereo not given),inactive
5,CC(Cc1cccc(C(F)(F)F)c1)NCCOC(=O)c1ccccc1 (stereo not given),inactive
6,COC(=O)C1=C(C)NC(C)=C(C(=O)O[C@@H]2CCCN(Cc3ccccc3)C2)[C@@H]1c1cccc([N+](=O)[O-])c1,inactive
7,CC1(C)O[C@@H]2[C@@H](CO[C@@]3(COS(N)(=O)=O)OC(C)(C)O[C@@H]23)O1,inactive
8,C#C[C@]1(O)CC[C@H]2[C@@H]3CCc4cc(OC5CCCC5)ccc4[C@H]3CC[C@@]21C,inactive
9,O=C(O)CNC(=O)c1ccccc1,inactive
10,Cc1nc2n(c(=O)c1CCN1CCC(c3noc4cc(F)ccc34)CC1)CCC[C@H]2O,inactive
11,CN=C(NC#N)Nc1ccc(C2=NNC(=O)CC2C)cc1 (stereo not given),inactive
12,Cc1cc(=O)n(-c2ccccc2)n1C,inactive
13,Cc1cccn2c(=O)c(-c3nnn[nH]3)cnc12,inactive
14,COc1c2occc2c(OC)c2c(=O)cc(C)oc12,inactive
15,"Cc1c2oc3c(C)ccc(C(=O)N[C@@H]4C(=O)N[C@H](C(C)C)C(=O)N5CCC[C@H]5C(=O)N(C)CC(=O)N(C)[C@@H](C(C)C)C(=O)O[C@@H]4C)c3nc-2c(C(=O)N[C@@H]2C(=O)N[C@H](C(C)C)C(=O)N3CCC[C@H]3C(=O)N(C)CC(=O)N(C)[C@@H](C(C)C)C(=O)O[C@@H]2C)c(N)c1=O (I: T[dV]P[Sar][NMeV] / II: T[dV]P[Sar][NMeV]; ester I:1-I:C, II:1-II:C; linker I:N-II:N via Actinocin(9to1))",938 nM (active)
